Data reported in article PMC12136788.
Positions count from the first letter of the chain named. Over roughly 24,000 sequences, “enrichment r” has its median near 0.99; the highest 2% begin near 3.7. The entries come from a sample that favours the highest values as a whole.

T1: UNK ZnF1-3 (human, UniProt Q9C0B0 31-174)
T1 sequence: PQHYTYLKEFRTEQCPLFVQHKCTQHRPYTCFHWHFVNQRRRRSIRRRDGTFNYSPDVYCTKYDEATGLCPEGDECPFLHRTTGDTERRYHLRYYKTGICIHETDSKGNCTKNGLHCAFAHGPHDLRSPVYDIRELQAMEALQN

B1: chr19:8913615:8913616:-_ENSMUSG00000071658_ENSMUST00000096259|mus_hu|mus_mus_mus_hu_False|18_18 (ssRNA)
RNA: GGGAGUUCUACAGUCCGACGAUCAGGGUACCAAAACCUUCUGCCUGAAAUGGGUGCCCCACCCAGUAGGGAGUUGCAGCUGAAAGUAUCUGAUGCAGAAGCAGUGACUAUACGAAAGGUCACUAGAGGGGAGGGCCAGGCCAGCAACAGAGGAUUGAGCAUCA
B2: chr17:65740002:65740003:+_ENSG00000130935_ENST00000581375|hu_hu|hu_hu_hu_mus_False|98_108 (ssRNA)
RNA: GGGAGUUCUACAGUCCGACGAUCAACCCGUUCUUGCCUGGAUGAAGAACAGGAAGAUUCAUAUUAAAAAAAAUAUAUAUCCAUCAAGUUAGGUGUGGUGGCCACACCUUUACUCCCAGCACUUUGGGAGGUGGAUCUCUGAGUCAACAGAGGAUUGAGCAUCA
B3: 62932219_62936930_2744_CDS_ENSG00000061987_ENST00000546600|human|control|control (ssRNA)
RNA: GGGAGUUCUACAGUCCGACGAUCCAUAUUAACUAAACCAGUUUCUAACAAUUUGGCAACAGCAAAAAGAGAUGGUUCCUUAUUAUUUCCAUAGGCCAUAUCCAUUGCUUCUAGAGACAAGGAGCAAAGUGCAUUUAUUAAAUGCAACAGAGGAUUGAGCAUCA
B4: chr4:107545374:107545375:+_ENSMUSG00000028613_ENSMUST00000106731|mus_hu|FALSE|FALSE (ssRNA)
RNA: GGGAGUUCUACAGUCCGACGAUCUGAUGGAUAGCCACAAAGCAUAAUCAUCUUAUUUACAAAAAACAAAUGCCCCAAAACCUAAAAAAGCCCCCCCAGCAACCAAACAUCUUCUGUAAAUAUAGUUUUUAAAUGAUGAGUAAGCAACAGAGGAUUGAGCAUCA
B5: chr7:56126341:56126342:+_ENSG00000146731_ENST00000540286|hu_mus|hu_hu_hu_mus_True|8_78 (ssRNA)
RNA: GGGAGUUCUACAGUCCGACGAUCCAUGUUUCUCCUCUUGGCUCUGCGCAGAGCUACUAUGCCUUCUUUCGCAAGGGCAUCUAAGGAAAAGGGGUCAAUCCCCUUUUGAUUAAUAACGACAAAUCCUUUAUCUGAAUCACCACACAACAGAGGAUUGAGCAUCA
B6: chr7:90019433:90019434:+_ENSMUSG00000057706_ENSMUST00000082237|mus_hu|motif|central (ssRNA)
RNA: GGGAGUUCUACAGUCCGACGAUCAAAUAAUACAGUGUUCUUUGCCAUAAGGCCAUACUAAAAUAAAAAGAUUUAACCCAGCGGCAAAAAAGUUCACUGAACUUAAAUUAAAAUACUUGUAAACAUCUUUGCAAUAUGAAAUAUCAACAGAGGAUUGAGCAUCA
B7: chr18:43483763:43483764:-_ENSMUSG00000024501_ENSMUST00000121805|mus_hu|FALSE|FALSE (ssRNA)
RNA: GGGAGUUCUACAGUCCGACGAUCGCAGACUCUUUUACCUUAGUGGCCUGUCUGAUUGCAUGCAUGUAAAUGGGGGGAGGGGAGUCAAACAAAUCAAGGCUAUGCAUAAACAGAAAACAAAGCAAUAUUCGUAAAGCUAGGCAACAACAGAGGAUUGAGCAUCA
B8: chr16:2758876:2758877:+_ENSG00000167977_ENST00000301738|hu_hu|FALSE|FALSE (ssRNA)
RNA: GGGAGUUCUACAGUCCGACGAUCAAUUUUAGUGAAUUAAGUCUUAAUAUCUUUAAAUUAAAAAAACCACAAGCCUAUCUACUAUGUCAAGGUCAAAAAUCAAACAACGCUAAGCGGCCAGCAGCUCCCCAGAGAGGAUGCCCACAACAGAGGAUUGAGCAUCA
B9: chr1:10192443:10192444:+_ENSG00000130939_ENST00000377157|hu_hu|FALSE|FALSE (ssRNA)
RNA: GGGAGUUCUACAGUCCGACGAUCGACAGCCGCCAUGUAACUGAGAGCAGCCUCACGGGUUUCGCCAUUUAACAAAAUACUAUGCAGAAUCUUAAAAAGCUCUUGCCUUCCGAGCUCUAAGUAAUGCUGCAAUGAUUGGCUAACCAACAGAGGAUUGAGCAUCA
B10: chr7:90019433:90019434:+_ENSMUSG00000057706_ENSMUST00000082237|mus_hu|mus_mus_mus_hu_True|78_98 (ssRNA)
RNA: B6 RNA with U38C, C39U, U42G, G43C, C45A, A46U, C57U, U58A, G82U, G83A
B11: chr7:90019490:90019491:+_ENSMUSG00000057706_ENSMUST00000082237|mus_mus|FALSE|FALSE (ssRNA)
RNA: GGGAGUUCUACAGUCCGACGAUCUCCGUCACAAUCGUGUGAUUAUUAAAAUAAUACAGUGUUCUUUGCCAUAAGGCCAUACUAAAAAUAAAAAGAUUUAACCCAGCUACAAAAAAGUUCACUGAACUUAAAUUAAAAUACUUGCAACAGAGGAUUGAGCAUCA
B12: chr18:43483763:43483764:-_ENSMUSG00000024501_ENSMUST00000121805|mus_mus|FALSE|FALSE (ssRNA)
RNA: GGGAGUUCUACAGUCCGACGAUCUGCAGAAUCUACCUUAGUGGCCUGUCUGAUCGCAUGCAUGUAAGUGGGGGUGGGGUGGGGGUGGGGUUCAAAGAAAUUGAGAGUAUGCAAAAACAGAAACCAAAGCAAUUCAUAAAGCUACAACAGAGGAUUGAGCAUCA
B13: 160625162_160625282_3606_3pUTR_ENSG00000136536_ENST00000259050|human|control|control (ssRNA)
RNA: GGGAGUUCUACAGUCCGACGAUCAAAACUACCACCCUUAAAUUUUAUAUUUUUGCUUUAAGACAGACAAUGCAAAGGUAACUGGCAAGAGGUGAGCAAAUGUUUUAGAACAUUUAUAUUAUUGCUUAAAAUGAGAUUUGAAAUCAACAGAGGAUUGAGCAUCA
B14: chr14:78183846:78183847:+_ENSG00000119705_ENST00000557342|hu_hu|hu_hu_hu_mus_False|18_98 (ssRNA)
RNA: GGGAGUUCUACAGUCCGACGAUCUCUCAGAAAUCUUUCUUUCUUUUAUGUUUGAGCUCCGUGCAAAGCCUUUGCUCUUUGAGCUUGAACGUGGAUCUAUGGGAGGGAAAGCACUGUAUUUUCCUGUAAUUUUUUUUUUAAAGACAACAGAGGAUUGAGCAUCA
B15: chr7:135123436:135123437:+_ENSMUSG00000030795_ENSMUST00000077609|mus_mus|FALSE|FALSE (ssRNA)
RNA: GGGAGUUCUACAGUCCGACGAUCGCCUCCGCGACCAUUUCCACCACCCCGAUUGAAGUCAGCUCGGCGGGUAGCAAAUGAAACUUUAAUAGGAUUCCCAGAGAAUUCUUUACCAUCAAACCAGUCGAUAGCUGCUUUAGCAGACAACAGAGGAUUGAGCAUCA
B16: 18916218_18916338_822_CDS_ENSMUSG00000020160_ENSMUST00000068264|mouse|control|control (ssRNA)
RNA: GGGAGUUCUACAGUCCGACGAUCGUGCGGGUACUGAUGCGAGUGCAGAGGAGGCCCGUGGUUCAGGUGGUGGACCGGUUGCAUGGACCUGGCUGCAUGCGGGUCCCCAUACAUCGUGGAGGGGAUGCCUACUCCAUCCAUACCCAACAGAGGAUUGAGCAUCA

The binders below were run against T1, UNK ZnF1-3 (assay: nsRBNS (natural sequence RNA bind-n-seq); RBNS binding buffer (assumed for nsRBNS): 25 mM Tris pH 7.5, 150 mM KCl, 3 mM MgCl2, 0.01% Triton X-100, 500 ug/ml BSA, 20 U/ml SUPERase-In, 4 C; UNK is unkempt and MSI1 is Musashi-1; names of the RNAs are library labels; protein concentration not given here; high values mean tight binding).

Q: B1 was tested. Which binding signal did it give?
A: 1.83 enrichment R

Q: For B2, which binding signal is on record?
A: 0.827 enrichment R

Q: With B3 as the binder, how does the binding signal read?
A: 1.11 enrichment R

Q: B4 was tested. Which binding signal did it give?
A: 2.81 enrichment R

Q: How did the binding signal turn out when B5 was run?
A: 0.804 enrichment R

Q: Which binding signal does the source give for B6 here?
A: 3.64 enrichment R

Q: B7 was tested. Which binding signal did it give?
A: 1.62 enrichment R

Q: With B8 as the binder, how does the binding signal read?
A: 3.89 enrichment R

Q: For B9, which binding signal is on record?
A: 1.03 enrichment R

Q: B10 was tested. Which binding signal did it give?
A: 3.77 enrichment R

Q: For B11, which binding signal is on record?
A: 3.65 enrichment R

Q: B12 was tested. Which binding signal did it give?
A: 5.48 enrichment R

Q: B13 was tested. Which binding signal did it give?
A: 8.45 enrichment R

Q: With B14 as the binder, how does the binding signal read?
A: 0.693 enrichment R

Q: How did the binding signal turn out when B15 was run?
A: 1.3 enrichment R

Q: B16 was tested. Which binding signal did it give?
A: 0.98 enrichment R
